# Source: ChEMBL document CHEMBL3988442, “University of Dundee, Small-Polar-MMV Screening Library” (2021)
# About 13,000 (27%) of roughly 48,000 compounds showed an effect of 50% or more. The list shows a part of the results.
# System: Wolbachia pipientis
# Assay: Anti-Wolbachia Cell-Based Screen
# Type: functional
# Set-up: scale not given: in the data most compounds retested in dose-response had high values
# Conditions: 5 µM
row,Structure (SMILES),Percent Effect [%]
1,CNS(=O)(=O)CCCN1CCCN(Cc2ccccc2)CC1C (stereo not drawn),-3.956
2,CC(C(=O)N1CCOCC1)S(=O)(=O)Cc1nc(C(C)(C)C)no1 (stereo not drawn),-2.634
3,O=C(c1cccnc1)N1CCCC1C1CCN(Cc2ccccc2)CC1 (stereo not drawn),-39.09
4,CNS(=O)(=O)CC(=O)N(Cc1ccccc1)c1ccc(C)cc1,-6.093
5,CSCC(C)(O)CNc1cccc(F)c1C#N (stereo not drawn),-5.996
6,Cc1cc(C)c(C(=O)NC(c2nnc3n2CCNCC3)C(C)C)c(C)c1 (stereo not drawn),-5.156
7,O=C(c1cccnc1)N1CCN(c2ccnc3ccsc23)CC1,-5.057
8,CNS(=O)(=O)c1cccc(CNC(=O)CCc2ccsc2)c1,10.65
9,Cc1noc2ncc(C(=O)N(CC3CCOC3)C3CC3)cc12 (stereo not drawn),-8.329
10,NC(=O)NCC(=O)N1C[C@H]2CC[C@@H]1CN(Cc1ccccc1)C2,-2.465
11,CC(C)CN1CCNC(=O)C12CCN(S(=O)(=O)c1ccc(F)cc1)CC2,-14.33
12,Cc1cnc(CN2CCC(N(C)Cc3nnc(C4CC4)n3C)C2)cn1 (stereo not drawn),-1.467
13,c1cncc(O[C@H]2COCCN(C3CCC3)C2)c1,-11.18
14,CC(C)n1ccc(C(=O)N2CCCC(n3cncn3)C2)n1 (stereo not drawn),105.9
15,CCOCc1nc(-c2ccc(F)cc2Cl)n(C2CCN(C)CC2)n1,110.7
16,CCOCC(=O)Nc1ccc(-n2ccc(C(N)=O)n2)cc1,5.23
17,CCCOc1cc(Cl)c(CN2CCNC(C(=O)NC3CC3)C2)cc1OC (stereo not drawn),-0.8522
18,Cc1cc(NC(C)C(=O)NCC(F)(F)F)nc(-c2ccncc2)n1 (stereo not drawn),14.05
19,O=C(CN1CCS(=O)(=O)CC1)NC1CCCOc2ccccc21 (stereo not drawn),0.4653
20,Cc1ccn(-c2ccccc2NCc2cccnc2)n1,-3.836
21,Cc1cc(OCc2cccc(F)c2)ccc1NC(=O)C(C)NC(N)=O (stereo not drawn),-0.2467
22,Cc1cnn(CCCNC(=O)NC(C)C(=O)Nc2ccccc2)c1 (stereo not drawn),105.3

row,Structure (SMILES),Percent Effect [%]
1,CCN(Cc1ccncc1)C(=O)CCn1c(C)cc2ccccc21,-6.043
2,CCn1c(CN2CCCC(Cn3cncn3)C2)nc2c(F)cccc21 (stereo not drawn),-3.133
3,Nc1ccc(C(=O)N2C[C@@H]3CC[C@H](C2)N(Cc2ccccc2)C3)cn1,108.6
4,Cc1nc(N2CCCC2)nc2c1CCN(C(=O)CC1CC1)CC2,43.96
5,Cn1nccc1C1CCN(CC(O)c2cccc(F)c2)CC1 (stereo not drawn),-0.7122
6,Cc1noc(-c2cccnc2N(C)Cc2cc(C)on2)n1,2.996
7,CN1CCc2[nH]nc(C(=O)N3CCCC4(CC3)CNC(=O)O4)c2C1 (stereo not drawn),1.077
8,Fc1ccc(CN2CCCC(c3nnc(-c4cnccn4)o3)C2)cc1F (stereo not drawn),-0.1636
9,N#Cc1c(N2CCN(CC3CCOC3)CC2)nc2ccccn12 (stereo not drawn),-4.336
10,CC(C)(C)CC(=O)Nc1ncn(CC(=O)NCc2ccccc2)n1,0.2654
11,O=C(NCCN1CCOCC1)c1cc(-c2ccc3c(c2)CCO3)n[nH]1,2.601
12,CN1C(=O)[C@H]2CC[C@@H]1CN(C(=O)c1nnc3n1CCCCC3)C2,10.69
13,N#Cc1cc(S(N)(=O)=O)ccc1NC1CCc2ccc(F)cc21 (stereo not drawn),-1.199
14,CC(C)n1nc(Cn2cccc2)c2c1CN(Cc1ccoc1)C2.O=C(O)C(F)(F)F,-4.933
15,Cc1nc2ccccc2nc1CN1CCCC1c1c(C)nn(C)c1C (stereo not drawn),2.386
16,Cn1c(=O)n(C)c2cc(NS(=O)(=O)Cc3ccccc3)ccc21,78.16
17,CC(=O)Nc1nc(C(=O)NC(C)c2ccc(F)cc2)cs1 (stereo not drawn),33.73
18,CC(C)(C)OC(=O)NCC1CCN(C(=O)c2ccc(F)cc2F)C1 (stereo not drawn),18.58
19,COCCN1C(=O)CC[C@@H]2[C@H]1CCN2S(=O)(=O)c1cccs1,103.5
20,O=C(O)C(F)(F)F.O=C(O)C(F)(F)F.c1ccc(CN2CCC3(CC2)CCN(c2ccccn2)C3)nc1,79.01
21,COc1ccc(C(=O)N2CCCC2c2cnn(C)c2)cn1 (stereo not drawn),112.3
22,CNc1nc(C(=O)N2CCCn3nc(C(=O)N4CCCC4)cc3C2)cs1,132.4

row,Structure (SMILES),Percent Effect [%]
1,Cn1cc(-c2ccnc(NCC3CC3)n2)cn1,-5.433
2,CC(C(=O)Nc1ncccn1)N1CCc2[nH]nc(C(F)(F)F)c2C1 (stereo not drawn),-12.45
3,Cc1cccn2c(=O)cc(CN3CCCC3Cn3cccn3)nc12 (stereo not drawn),11.97
4,CN(Cc1cccc(-n2cccn2)c1)Cc1c[nH]cn1,125
5,CCCc1cc(C(=O)NC2CCCCNC2=O)[nH]n1 (stereo not drawn),-7.069
6,Cc1oc(C)c(C(=O)Nc2ccccn2)c1C,13.13
7,CC(C)N(Cc1nccn1C)C(=O)c1cnc(O)cn1,-3.4
8,Cl.c1cnc2c(c1)cc(C1CCOCC1)n2CCN1CCOCC1,-3.513
9,Cc1ccc(CN2CCC3(CC2)CCN(Cc2ccoc2)CC3)cc1.O=C(O)C(F)(F)F.O=C(O)C(F)(F)F,17.41
10,CCS(=O)(=O)c1nccn1-c1cccc(F)c1,-14.2
11,CCc1nc(CN2CCCN(C(=O)c3cccn3C)CC2)cs1,-9.878
12,Cc1cc(CSCc2csc(CS(C)(=O)=O)n2)no1,97.95
13,Cc1nc(CN2CCC(N(C)Cc3noc(C(C)C)n3)C2)cs1 (stereo not drawn),19.33
14,CCOC(=O)C1CN(CC2CC2)Cc2ncn(CC)c21.O=C(O)C(F)(F)F (stereo not drawn),1.772
15,CCc1nnc2n1CCN(C(=O)CN(C)Cc1ccccc1)C2,-3.292
16,CC(NC(=O)c1cc2n(n1)CCCN(C)C2)c1cn2ncsc2n1 (stereo not drawn),2.374
17,COCC(=O)N(C)Cc1ccc(F)c(F)c1,111.3
18,CN1CCOC(CNCc2cccc(OCC(F)(F)F)c2)C1 (stereo not drawn),-1.081
19,COC(=O)c1ccc(Cl)c(NS(=O)(=O)c2cnn(C)c2)c1,-1.605
20,CCSc1ccc(NC(=O)NC2CCc3[nH]ncc3C2)cn1 (stereo not drawn),-2.569
21,CNC(=O)C1(Cc2cc(C(C)C)no2)CCN(Cc2cccnc2)C1 (stereo not drawn),113.2
22,CCn1c(C)nnc1CN(C)C1CCN(Cc2nccn2C)C1 (stereo not drawn),-10.2

row,Structure (SMILES),Percent Effect [%]
1,CS(=O)(=O)N1CCC(OCCCc2ccccc2)C1 (stereo not drawn),-9.606
2,CCOCCN1CCn2c(C)nnc2C1,4.517
3,CN(Cc1cc(=O)c(O)co1)C1CCN(c2ccc(F)cc2)CC1,-14.07
4,Cc1cc2nc(C(C)C)cc(N[C@H](C(N)=O)C(C)C)n2n1,-8.312
5,CCCNc1ccc(C(=O)NCCc2cccc(OC)c2)cn1,121.7
6,O=C(OCc1ccccc1)C1CCCN1Cc1nc(C2CC2)no1 (stereo not drawn),13.28
7,Cc1n[nH]cc1CNC1CCN(c2ccc(F)cc2)CC1.Cl,-3.892
8,O=C(NC[C@H]1OC[C@@H](NC2COC2)[C@@H]1O)C1CCCC1,-18.2
9,Cc1ccc(C(=O)Nc2ccc3c(c2)N(C)CCN(C)C3)c(=O)[nH]1,112.4
10,Cc1ccc([C@@H]2CN(S(=O)(=O)N3CCC(C)CC3)C[C@H]2N(C)C)cc1,5.444
11,CCN(Cc1ccccc1)C(=O)CCN1C[C@@H](C(=O)O)[C@H](C2CC2)C1,110.3
12,CS(=O)(=O)N1CCC2(CC1)CC(NCc1ccccn1)c1ccccc12 (stereo not drawn),90.85
13,CCOc1cccc(NS(=O)(=O)c2cc(C(=O)O)cs2)c1,19.91
14,COc1ccc(-c2nccc(C3CCCN3C)n2)cc1 (stereo not drawn),122.9
15,CCOC(=O)CNC(=O)C1OC(c2ccccc2)=NN1C(C)=O (stereo not drawn),105.7
16,CCN(CC)CCNC(=O)c1nn(CC)cc1Cl,13.81
17,CC(O)CN1CCN(C(=O)c2cnn(-c3ccccc3F)c2)CC1 (stereo not drawn),-7.908
18,Cc1cc(CN2C[C@H](OCC3CCOCC3)[C@H]3COC[C@H]32)oc1C.O=C(O)C(F)(F)F,99
19,O=C(Nc1ccccc1)c1ccc2c(c1)C1(CCCCC1)CN2.O=C(O)C(F)(F)F,15.72
20,Cc1cnn(CC2CN(Cc3csc(C4CCCC4)n3)CCO2)c1 (stereo not drawn),109.2
21,Cc1nc(C)n(CC2CCCCN2CC(=O)Nc2nncs2)n1 (stereo not drawn),-8.145
22,CC(C)c1noc(CN(Cc2cccs2)C2CC2)n1,16.09
